IL-1B inflam inh = inhibitors of inflammasome signaling (IL-1 beta secretion) | THP-1 LPS/ATP IL-1B secretion, AlphaLISA, 16 h; hits give low values | activity change, % at 57.5 µM | 360,000 tested, 4.7% active | AID 743279; in the data active = activity change below about -50%; inconclusive = mostly about -30% to -49%
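Secreted IL-1B measured by AlphaLISA bead assay after 16 h compound exposure of THP-1 cells; compounds (final up to 57.5 uM) added 1 h before LPS (250 ng/mL) and ATP (1.25 mM) stimulation; lower signal means less secretion.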
ELG1 repair inh = inhibitors of ELG1-dependent DNA repair in HEK293T cells; HEK293T ELG1-luciferase reporter, luminescence, 16 h; DNA damage induced by 5-fluorouridine; Potency, µM (top dose mostly 46.1 µM), for the others: at the top dose activity change, negative = inhibition, hits mostly inhibitors; 330,000 tested, 2.3% active; AID 504467; also: potency is read from the fitted curve at half-maximal effect; nearly all actives have a fitted effect of over 55% in size
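Cells (2,000 per well) received 5-fluorouridine plus test compound or DMSO and were incubated 16 hr at 37 °C, 5% CO2. Luciferase activity was read by luminescence 30 min after ONE-Glo addition; signal suppression marked inhibition of damage-induced ELG1 function.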
DT40 TDP1 no CPT = qHTS for Inhibitors of human tyrosyl-DNA phosphodiesterase 1 (TDP1): qHTS in cells in absence of CPT; 420,000 tested, 15% active; Potency, µM (top dose mostly 46.2 µM), inactives show top-dose activity change, negative = growth inhibition, hits mostly inhibitors; DT40 Tdp1-/- hTDP1 cells, no CPT, ATP luminescence, 48 h; also: potency is read from the fitted curve at half-maximal effect; nearly all actives have a fitted effect of over 55% in size
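Cells were dispensed at 400 per well, compounds added by pin tool, plates incubated ≥48 hr at 37 °C, then CellTiter-Glo added for 30 min at room temperature before luminescence reading. Line: DT40 Tdp1-/- complemented with hTDP1; camptothecin omitted.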
HT1080-NT tox = kills 2HG-producing HT-1080-NT fibrosarcoma cells; HT-1080-NT fibrosarcoma viability, CellTiter-Glo ATP luminescence, 48 h; Potency, µM (titrated, usually from 46.1 µM), for the others: top-dose activity, negative = less viability, usual class: cytotoxic; 360,000 tested, 1.6% active; AID 686970;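 also: NT is the 2HG producing partner of a matched IDH1 knockdown line; potency is read from the fitted curve at half-maximal effect; 0% = DMSO-treated cells and -100% = media-only wells without cells; nearly all actives have a fitted effect of over 55% in size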
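Fibrosarcoma NT cells, 750 per well in 5% FBS RPMI, were exposed to compound for 48 hours. Viability: CellTiter-Glo luminescence.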
TDP1 cell CPT = growth inhibition of DT40 Tdp1-/-;hTDP1 cells with camptothecin (screen for TDP1 inhibitors); chicken DT40 Tdp1-/-;hTDP1 cells + 20 nM CPT, ATP luminescence, 48 h; 420,000 tested, 12% active; Potency, µM (top dose mostly 46.2 µM), for the others: top-dose activity change, negative = growth inhibition, most hits filed as inhibitors; also: potency is read from the fitted curve at half-maximal effect; nearly all actives have a fitted effect of over 55% in size
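Chicken DT40 Tdp1-/- cells complemented with human TDP1, 400 cells/well, exposed to compounds plus 20 nM camptothecin for at least 48 h at 37 C; viability read as ATP content by CellTiter-Glo luminescence.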
HT1080 IDH1KD tx = HT-1080 IDH1 knockdown cell toxicity (counter line). HT-1080 IDH1 knockdown viability, ATP luminescence, 48 h. Potency, µM (doses to about 46.1 µM), for the others: top-dose activity, negative = toxicity, usual class: cytotoxic. 360,000 tested, 2% active. AID 686971;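 also: potency is read from the fitted curve at half-maximal effect; 0% = DMSO wells and -100% = cell-free medium wells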
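In this qHTS, HT-1080 cells depleted of IDH1 are exposed for 48 h at 37 °C to compound titrations. Toxicity is scored from CellTiter-Glo luminescence, with DMSO as full viability and medium alone as none.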
* marks the source's active call; other numbers are inactive results; ? = inconclusive; . = no result given. A selection: hits, their analogues and other compounds. The true share with any hit is near 19%. Unless noted, calls follow the shape of the dose curve; as a rule, active = well fitted curve in the direction sought with a large enough effect; inconclusive = small, poorly fitted or top-dose-only effect, or another doubt; inactive = no such curve, though single readings can be large; an effect the other way counts as inactive or inconclusive. Unless noted, % is scaled to controls: 0 for no effect and ±100 for the full control effect.

SMILES	IL-1B inflam inh	ELG1 repair inh	DT40 TDP1 no CPT	HT1080-NT tox	TDP1 cell CPT	HT1080 IDH1KD tx
COCCOC(=O)C(C#N)c1nc2ccccc2nc1N1CCCC1 (stereo not given)	-16	-23%	-12%	4%	-3%	5%
Cc1ccc2nc(NCc3ccccc3)c3nnnn3c2c1	.	.	-19%	.	-21%	.
CC(=O)Nc1ccc(/C=C2\CCc3ccccc3C2=O)cc1	-96*	?	-25%	23µM*	15%	?
CCOC(=O)C1(CCCc2ccccc2)CCN(C(=O)c2cnc(C)cn2)CC1	-14	16µM*	21µM*	-4%	26µM*	-2%
CCN(CC)Cc1cc(Oc2ccc(O)c(CN(CC)CC)c2)ccc1O	-72*	.	23µM*	-4%	21µM*	11%
CCc1cc(=O)oc2c(C)c(OCC(=O)N3CCC(C(=O)O)CC3)ccc12	33	-5%	?	-1%	-12%	-4%
CCOc1ccc(CCNC(=O)c2cnc3c(-c4ccc(F)cc4)c(C)nn3c2C)cc1OCC	.	.	18µM*	.	16µM*	.
CC(=O)c1ccc(N(C(=O)c2csnn2)C(C(=O)NC(C)(C)C)c2cccs2)cc1 (stereo not given)	-1	11%	?	2%	-9%	-2%
COc1ccc(OC)c(/C=C/C(=O)c2ccc3c(c2)OCCO3)c1	-101*	-15%	?	?	?	?
Cc1ccccc1CNC(=O)CCNS(=O)(=O)c1ccc(OC(F)(F)F)cc1	15	7%	?	8%	1%	12%
Cc1cccc(-c2cnc(C)nc2C2CCCN(C(=O)c3cccc(Cn4cccn4)c3)C2)c1 (stereo not given)	.	.	?	.	3.3µM*	.
CCn1cc(C(=O)N2CCN(c3ccc(OC)cc3)CC2)c2cc(OC)c(OC)cc2c1=O	2	-12%	-12%	0%	10%	5%
COc1ccc(C(=O)n2nc(N)c3cc4ccc(C)cc4nc32)cc1OC	.	.	-18%	.	15%	.
CN(C)CCCNC(=S)Nc1ccc(Oc2ccccc2)cc1	-18	?	?	-28%	4%	-9%
COc1ccc(S(=O)(=O)Cc2ccc(C(=O)N3CCN(C(=O)c4ccco4)CC3)o2)cc1	-4	-6%	-12%	-5%	-19%	9%
Cc1cc(Cl)ccc1N(CC(=O)NCc1ccc2c(c1)OCO2)S(C)(=O)=O	7	1%	?	-6%	?	-9%
Cc1ccc(S(=O)(=O)NCc2ccccc2)cc1C(=O)N(C)CC(=O)Nc1c(Cl)cccc1Cl	-13	?	?	0%	23µM*	-1%
O=C(N/N=C/c1cccs1)c1cccc(S(=O)(=O)Nc2ccc(Cl)cc2)c1	0	5%	?	12µM*	?	16µM*
COc1ccc(-c2cc(-c3ccccc3)nc(SCC(=O)Nc3ncc(C)s3)c2C#N)cc1	-2	?	?	2%	-28%	0%
CCCS(=O)(=O)N1CCC(N2CCN(Cc3ccc(F)cc3)C(=O)C2=O)CC1	.	.	0%	.	-5%	.
CCOc1ccc(CCNC(=O)c2cc3c(=O)oc4ccc(C)cc4c3s2)cc1OCC	.	.	?	.	13µM*	.
CCC1CCCCN1C(=O)CCC(=O)Nc1nnc(C(F)(F)F)s1 (stereo not given)	5	4%	12%	-3%	9%	-7%
COCCNc1nc(Nc2ccc(C#N)cc2)c2sccc2n1	73	.	16µM*	?	21µM*	0%
COc1ccccc1C(=O)Nc1ccccc1C(=O)OCc1cc(=O)n2c(C)csc2n1	.	.	-1%	.	10%	.
c1ccc2c(c1)OCC(CNc1ncnc3sccc13)O2 (stereo not given)	-12	?	0.65µM*	0.73µM*	1.2µM*	1.2µM*
SMILES	IL-1B inflam inh	ELG1 repair inh	DT40 TDP1 no CPT	HT1080-NT tox	TDP1 cell CPT	HT1080 IDH1KD tx
O=S(=O)(c1cc(Cl)ccc1Cl)N1CCc2ccccc21	24	-1%	?	8%	?	2%
Cc1ccc(C(=O)NC(N2CCCC2)C(Cl)(Cl)Cl)cc1 (stereo not given)	19	11%	-19%	-3%	-20%	-10%
COC(=O)C1(C(=O)OC)C[C@H](c2cccs2)N(Cc2ccccc2OC)[C@@H]1c1ccc(F)cc1	-6	.	15µM*	-24%	15µM*	-10%
Cc1ccc(C)c(NC(=O)CN(C)C(=O)c2cccc(S(=O)(=O)N3CCCC3)c2)c1	4	?	-1%	-4%	5%	-1%
O=c1ccn([C@@H]2O[C@H](CNCc3c(OCc4ccccc4F)ccc4ccccc34)[C@@H](O)[C@H]2O)c(=O)[nH]1	-58*	.	?	?	16µM*	?
CCN(C(=O)COc1ccc(C(C)=O)cc1)c1cccc2ccccc12	?	?	?	-14%	15µM*	-1%
Cc1ccc2nc3c(cc(C(=O)NCC4CCCO4)c(=N)n3C(C)C)c(=O)n2c1 (stereo not given)	.	.	-20%	.	-4%	.
O=C(C1CC12CCCC2)N1CCC(CO)(Cc2ccccc2Cl)CC1 (stereo not given)	-15	1%	-30%	-3%	-28%	-1%
COc1ccc(NC(=S)N(CCc2c(C)[nH]c3ccc(C)cc23)Cc2cccs2)cc1	-56*	?	?	-9%	16µM*	?
C=CCN1C(c2ccc(Br)cc2)=CS/C1=C(\C#N)c1nnc(N2CCOCC2)n1-c1ccccc1	-73*	.	-94%	-6%	?	-7%
CNc1oc(Cc2ccccc2)nc1S(=O)(=O)c1ccccc1	0	10%	6.5µM*	-17%	15µM*	?
CCCCCCCCCC1(CC(=O)OCC)SCCN1C(N)=O (stereo not given)	0	.	15µM*	-5%	?	-17%
COc1cc(/C=C2\CCc3c2nc2ccccc2c3C(=O)O)cc(OC)c1OC	20	?	-17%	?	-4%	?
CCN1CCN(c2sc(S(C)(=O)=O)nc2S(=O)(=O)c2ccc(C)cc2)CC1	-85*	?	15µM*	8%	?	3%
CNC(=O)c1nc(C)c(C2(C)CC(c3ccccc3)=NO2)s1 (stereo not given)	10	27%	-28%	9%	-10%	2%
CC1CCc2c(sc3nc(CN4CCOCC4)nc(NS(=O)(=O)c4cccc([N+](=O)[O-])c4)c23)C1 (stereo not given)	7	?	5%	-10%	-8%	-9%
